For 18 compounds, Potency and activity change, negative = inhibition results are on record in PubChem BioAssay (NCATS).

Several values for one entry are separate records, joined by “and”; a condition that tells them apart may be missing. Equal entries are not always repeated. Inconclusive results are not listed. A call without a number means that no potency is given here. Activity calls are given as the source filed them. Calls follow the shape of the full dose curve.

Assay [1] is described as follows: Cytotoxicity counterscreen for inhibitors of SARS-CoV-2 cell entry (AID 1645845). Also: nearly all actives have a fitted effect of over 50% in size. The method in brief: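 HEK293-ACE2 cells (Expi293F stably expressing human ACE2) seeded overnight, then compound for 1 h plus 48 h at 37C. Viability as ATP content by luminescence; normalized to wells with cells and media-only wells.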
Assay [2] in a line: Primary qHTS to identify inhibitors of SARS-CoV-2 cell entry (AID 1645846). Also: nearly all actives have a fitted effect of over 45% in size. The conditions noted are these: activity change, negative = inhibition: at 57.1 µM (top of the series) unless noted. A digest of the protocol: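 Luminescence readout (Bright-Glo luciferase) 48 h after pseudoparticle addition. HEK293-ACE2 cells, 1500/well; compound pre-incubation 1 h; Normalized to spike PP and bald PP.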

`NC(N)=NS(=O)(=O)c1ccc(N)cc1`: the Potency result in assay [1] and in assay [2] was “inactive” in each case.
`C[C@@H]1O[C@@H](OC[C@H]2O[C@@H](Oc3c(-c4ccc(O)c(O)c4)oc4cc(O)cc(O)c4c3=O)[C@H](O)[C@@H](O)[C@@H]2O)[C@H](O)[C@H](O)[C@H]1O`: the Potency entry in assay [1] and in assay [2] was “inactive” each time.
As for `CCCCCCCC/C=C/C(=O)O`, the Potency entry in assay [1] and in assay [2] was “inactive” throughout.
Turning to `Cc1c(N(C)CS(=O)(=O)O)c(=O)n(-c2ccccc2)n1C`, in assay [1], the Potency result was “inactive”. Besides, in assay [2], the activity change, negative = inhibition turned out to be 1.77%.
As to `C[N+](C)(CCOc1ccccc1)Cc1cccs1`, the Potency entry in assay [1] is “inactive”. In addition, the activity change, negative = inhibition in assay [2] is -23%.
As for `COc1cc(C)c(Cc2cnc(N)nc2N)cc1OC`, the Potency entry in assay [1] and in assay [2] was “inactive” throughout.
For the compound `N#CSCC(=O)O`, the Potency entry in assay [1] and in assay [2] was “inactive” in each case.
With `CC(C)Cc1ccc(CC(=O)O)cc1`, the Potency result in assay [1] and in assay [2] was “inactive” in each case.
Take `CC(C(=O)O)c1ccc2c(c1)[nH]c1ccc(Cl)cc12` (stereo unspecified): the Potency entry in assay [1] and in assay [2] was “inactive” each time.
`CC(=O)[C@@]1(O)CC[C@H]2[C@@H]3C[C@H](C)C4=CC(=O)C=C[C@]4(C)[C@@]3(F)[C@@H](O)C[C@@]21C`: in assay [1], the Potency result is “inactive”. The activity change, negative = inhibition in assay [2] worked out at 1.04%.
In the case of `CCCNC(C)C(=O)Nc1ccccc1C` (stereo unspecified), the Potency entry in assay [1] and in assay [2] was “inactive” throughout.
`CCCCOC(=O)c1ccc(O)cc1`: the Potency result in assay [1] and in assay [2] was “inactive” throughout.
For `Cc1cc(O)cc(C)c1Cl`, the Potency entry in assay [1] and in assay [2] was “inactive” in each case.
With `O=C(O)COc1nn(Cc2ccccc2)c2ccccc12`, the Potency entry in assay [1] and in assay [2] was “inactive” throughout.
As to `CCN1CCC[C@H]1CNC(=O)c1cc(S(N)(=O)=O)ccc1OC`, the Potency result in assay [1] and in assay [2] was “inactive” throughout.
`COC(=O)c1cccnc1`: the Potency result in assay [1] and in assay [2] was “inactive” throughout.
For `CC(=O)Nc1ccccc1`, in assay [1], the Potency result was “inactive”. The activity change, negative = inhibition in assay [2] was determined as 4.61%.
Turning to `OC[C@H]1O[C@@H](n2cnc3c2NC=NC[C@H]3O)C[C@@H]1O`, the Potency result in assay [1] was “inactive”. In assay [2], the activity change, negative = inhibition is -15% and -28%.
